# Test results: PubChem BioAssay
# The source made the active and inactive calls. Unless noted, no rule for the calls is given here.
# Experiments:
# [1] = compound effects on lung adenocarcinoma cell viability – A549, calcein-AM fluorescence, 48 h, basal, profiling panel (AID 1162); settings: higher = more signal; also: test concentration not given here
# [2] = compound effects on differentiated 3T3-L1 adipocyte viability – cell-based, 3T3-L1 adipocytes, calcein-AM fluorescence, 48 h, basal, profiling panel (AID 1163); settings: 3T3-L1 adipocytes viability, higher = more signal; also: test concentration not given here
# [3] = compound effects on hepatocellular carcinoma cell viability – HepG2, calcein-AM fluorescence, 48 h, basal, profiling panel (AID 1164); settings: higher = more signal; also: test concentration not given here
# [4] = compound effects on multiple myeloma cell viability – MM1S, calcein-AM fluorescence, 48 h, basal, profiling panel (AID 1165); settings: higher = more signal;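 also: viability of MM1S multiple myeloma cells under basal unstimulated conditions; test concentration not given here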
# [5] = calcein-AM signal in unstimulated myeloma cells – cell-based, calcein-AM fluorescence, 48 h, PK04 Diversity Set, profiling panel (AID 1166); settings: RPMI8226 myeloma viability, higher = more signal;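 also: cells grown under basal conditions without added stimulus; test concentration not given here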
# [6] = JC-1 mitochondrial signal, unstimulated HepG2 cells – cell-based, JC-1 fluorescence, 24 h, 100 nL compound, profiling panel (AID 1167); settings: HepG2 mitochondrial potential, higher = more signal; also: test concentration not given here
# [7] = JC-1 mitochondrial signal, unstimulated adipocytes – cell-based, JC-1 fluorescence, 3T3-L1 adipocytes, 24 h, 100 nL compound, profiling panel (AID 1168); settings: JC-1 mitochondrial fluorescence, higher = more signal, called active from +8 up or from −8 down; also: test concentration not given here
# [8] = JC-1 mitochondrial signal, unstimulated myeloma cells – cell-based, JC-1 fluorescence, RPMI8226, 24 h, 100 nL compound, profiling panel (AID 1169); settings: JC-1 mitochondrial potential fluorescence, higher = more signal; also: test concentration not given here
# [9] = JC-1 mitochondrial signal, unstimulated MM1S myeloma – cell-based, JC-1 fluorescence, 24 h, 100 nL compound, profiling panel (AID 1170); settings: MM1S mitochondrial potential, higher = more signal; also: test concentration not given here
# [10] = resazurin metabolic signal in A549 cells – cell-based, resazurin fluorescence, 24 h, PK04 Diversity Set, profiling panel (AID 1171); settings: A549 viability, higher = more signal, called active from +8 up or from −8 down; also: test concentration not given here
# [11] = resazurin metabolic signal in HepG2 cells – cell-based, resazurin fluorescence, 24 h, PK04 Diversity Set, profiling panel (AID 1172); settings: HepG2 viability, higher = more signal; also: test concentration not given here
# [12] = budding yeast growth changes without added modifier – OD600, strain BY4716, 24 h, basal condition, primary screen (AID 1173); settings: S. cerevisiae BY4716 growth, OD600, 24 h; higher = more signal, called active from +8 up or from −8 down
# [13] = viability profiling in MM1S myeloma cells – cell-based, resazurin fluorescence, basal, 24 h, PK04 Diversity Set, profiling panel (AID 1174); settings: higher = more signal, called active from +8 up or from −8 down; also: test concentration not given here
# [14] = biological target: Dihydroorotate dehydrogenase (quinone), mitochondrial (Plasmodium falciparum (isolate 3D7)) (UniProt Q08210); experiment: inhibition of P. falciparum DHODH – biochemical, C-terminal His tag, absorbance 600 nm, primary screen (AID 1175); settings: PfDHODH enzyme, DCIP absorbance 600 nm; higher = more signal, called active from +8 up or from −8 down;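 also: recombinant parasite enzyme with a five histidine tag at its C terminus; test concentration not given here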
# Dihydroorotate dehydrogenase (quinone), mitochondrial (Plasmodium falciparum (isolate 3D7)), sequence (Q08210 whole entry, looked up): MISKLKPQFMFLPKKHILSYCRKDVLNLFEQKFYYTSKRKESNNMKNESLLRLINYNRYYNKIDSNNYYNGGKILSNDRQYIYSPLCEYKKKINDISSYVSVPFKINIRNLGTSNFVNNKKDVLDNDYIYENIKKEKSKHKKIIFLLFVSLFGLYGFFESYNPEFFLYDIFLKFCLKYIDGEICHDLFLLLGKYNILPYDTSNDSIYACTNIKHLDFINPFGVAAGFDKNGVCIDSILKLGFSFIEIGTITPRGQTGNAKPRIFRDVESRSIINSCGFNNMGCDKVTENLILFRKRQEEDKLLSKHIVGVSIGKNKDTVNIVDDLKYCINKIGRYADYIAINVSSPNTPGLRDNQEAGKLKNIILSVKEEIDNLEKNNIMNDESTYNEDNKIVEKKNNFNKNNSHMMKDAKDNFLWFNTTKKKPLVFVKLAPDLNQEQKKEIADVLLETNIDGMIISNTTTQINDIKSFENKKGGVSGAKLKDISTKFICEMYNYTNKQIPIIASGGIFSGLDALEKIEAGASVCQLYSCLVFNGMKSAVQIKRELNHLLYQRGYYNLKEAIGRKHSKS
# [15] = inhibition of PAO1 biofilm formation – strain PAO1, LB-PBS medium, absorbance 600 nm, primary screen (AID 1176); also: test concentration not given here; settings: P. aeruginosa PAO1 growth/biofilm, A600, 12 h; higher = more signal
# [16] = growth modulation of vineyard yeast isolate – strain RM11-1a, OD600, basal, 24 h, primary screen (AID 1177);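 also: cultures grown under basal conditions with no added stressor; test concentration not given here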; settings: S. cerevisiae RM11-1a growth, OD600, 24 h; higher = more signal, called active from +8 up or from −8 down
# [17] = growth of efflux-deficient E. coli DRC39 – strain DRC39, OD650, 24 h, E. coli filamentation inducers, primary screen (AID 1178);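 also: growth measured as culture turbidity by optical density at 650 nm; test concentration not given here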; settings: E. coli DRC39 acrAB, higher = more signal, called active from +8 up or from −8 down
# [18] = growth of efflux-deficient E. coli DRC39 – strain DRC39, OD650, 48 h, E. coli filamentation inducers, primary screen (AID 1179);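 also: screen aims at cell division blockers that make cells filament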; settings: E. coli DRC39 delta-acrAB growth, higher = more signal, called active from +8 up or from −8 down
# [19] = viability profiling in RPMI8226 myeloma cells – cell-based, resazurin fluorescence, basal, 24 h, PK04 Diversity Set, profiling panel (AID 1180); settings: higher = more signal;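 also: RPMI8826 multiple myeloma cell line at 5000 cells per well; test concentration not given here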
# [20] = biological target: E3 ubiquitin-protein ligase XIAP (Homo sapiens) (UniProt P98170); experiment: small molecules binding XIAP protein – biophysical, small-molecule microarray, fluorescence 635 nm, primary screen (AID 1181); settings: higher = more signal;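 also: score merges 667 nm emission and signal to noise over triplicate slides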
# E3 ubiquitin-protein ligase XIAP (Homo sapiens), sequence (P98170 whole entry, looked up): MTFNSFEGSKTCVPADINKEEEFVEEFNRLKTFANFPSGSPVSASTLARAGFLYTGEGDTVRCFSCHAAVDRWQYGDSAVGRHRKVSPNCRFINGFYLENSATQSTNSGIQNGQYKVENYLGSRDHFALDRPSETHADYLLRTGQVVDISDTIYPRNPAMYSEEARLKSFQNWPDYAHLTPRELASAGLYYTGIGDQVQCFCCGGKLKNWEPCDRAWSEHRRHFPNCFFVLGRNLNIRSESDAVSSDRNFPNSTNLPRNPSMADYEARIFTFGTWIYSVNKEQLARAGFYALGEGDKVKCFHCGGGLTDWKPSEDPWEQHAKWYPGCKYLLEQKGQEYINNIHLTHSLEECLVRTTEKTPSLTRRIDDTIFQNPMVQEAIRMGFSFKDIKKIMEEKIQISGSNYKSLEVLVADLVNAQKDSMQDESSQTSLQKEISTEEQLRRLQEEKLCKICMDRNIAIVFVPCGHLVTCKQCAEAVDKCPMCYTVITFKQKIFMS
Compound,z-score [1],z-score [2],z-score [3],z-score [4],z-score [5],z-score [6],z-score [7],z-score [8],z-score [9],z-score [10],z-score [11],z-score [12],z-score [13],composite z-score [14],z-score [15],z-score [16],z-score [17],z-score [18],z-score [19],composite z-score [20]
CN(C)CCCNC(=O)[C@@H]1c2ccccc2C(=O)N(Cc2ccccc2C(F)(F)F)[C@H]1c1ccc(CO)cc1,1.42,0.747,1.13,0.353,1.09,2.98,-0.343 (inactive),0.188,-0.317,1.45 (inactive),0.788,-0.779 (inactive),0.744 (inactive),-0.0587 (inactive),-0.534 (inactive),0.171 (inactive),0.858 (inactive),0.783 (inactive),0.7,-0.0344
CC(C)(C)N1CC=CC23O[C@@H]4C=CCCOC(=O)C4[C@H]2C(=O)N(CCCCCCO)[C@@H]3C1=O (stereo not given in full),0.0905,-2.98,0.952,1.35,0.229,0.212,-0.501 (inactive),-0.0402,-0.516,-0.523 (inactive),0.0735,-0.437 (inactive),-0.176 (inactive),0.713 (inactive),-0.456 (inactive),0.735 (inactive),-0.0435 (inactive),0.43 (inactive),0.382,0.189
CCCCC(=C=CC[C@H](O)c1ccc(CO)o1)CCO,-0.231,-0.652,0.115,-0.562,-0.0295,-0.787,-0.848 (inactive),-0.0527,-0.534,-0.598 (inactive),-0.585,-0.976 (inactive),0.0305 (inactive),-0.776 (inactive),0.224 (inactive),0.648 (inactive),-0.312 (inactive),-0.409 (inactive),-0.34,-0.0663
COc1ccc(C(O)C2C=CC3C(=O)N(C)C(=O)C3N2N(c2ccccc2)c2ccccc2)cc1 (stereo not given),-0.738,-0.863,0.132,0.513,-0.556,-0.93,-1.3 (inactive),-0.544,-0.426,-0.691 (inactive),-0.326,0.405 (inactive),-1.61 (inactive),-0.472 (inactive),0.971 (inactive),0.279 (inactive),-0.41 (inactive),0.0882 (inactive),-1.29,-0.0772
COC(=O)[C@@]1(Cc2ccc(OC)cc2)[C@H]2c3cc(C(=O)N4CCCC4)n(Cc4ccc(C(F)(F)F)nc4)c3C[C@H]2CN1C(=O)c1ccccc1,-1.3,0.202,0.0749,-1.03,-1.33,0.952,-1.59 (inactive),-0.779,-1.69,-0.266 (inactive),-0.35,1.37 (inactive),-1.07 (inactive),-0.77 (inactive),1.08 (inactive),-0.809 (inactive),-0.886 (inactive),-0.71 (inactive),-2.32,-0.02
COc1ccc([Si](C)(C)[C@@H]2[C@@H](CC(=O)N3CCC[C@H]3CO)O[C@]3(C(=O)N(Cc4ccc(N5CCOC5=O)cc4)c4ccccc43)[C@H]2C)cc1,-0.526,1.05,-2.21,-2.64,-4.54,0.391,1.67 (inactive),-1.07,-1.75,-1.77 (inactive),-1.39,-0.793 (inactive),-2.01 (inactive),-2.19 (inactive),1.06 (inactive),-0.975 (inactive),0.0669 (inactive),0.459 (inactive),-2.98,0.0819
Cc1ccc(S[C@]2(C(=O)NCc3ccccc3)CC(=O)N(Cc3ccccc3C(F)(F)F)[C@@H]2c2ccc(CO)cc2)cc1,0.653,0.269,1.73,0.0811,1.36,0.779,0.311 (inactive),-0.0337,-0.216,-1.35 (inactive),-0.704,-0.359 (inactive),0.103 (inactive),-1.27 (inactive),0.416 (inactive),-1.38 (inactive),0.57 (inactive),1.46 (inactive),-0.307,0.109
C=C(COC)C(=O)CC[C@H](OC(=O)c1cccnc1)c1ccc(OCCO)cc1,0.369,0.0993,0.143,-1.93,-0.418,-1.02,-0.351 (inactive),0.878,-0.0164,-0.552 (inactive),-0.974,-3.4 (inactive),-0.443 (inactive),-2.45 (inactive),-0.0342 (inactive),1.29 (inactive),-0.768 (inactive),-0.8 (inactive),-0.776,-0.0013
COC(=O)[C@H](Cc1ccccc1)N1CC2=CCCC=C[C@@H]2[C@H]1[C@H](O)Cc1ccccc1,-0.183,-0.635,0.244,-3.12,-1.41,-0.866,-0.116 (inactive),-1.16,-0.746,0.705 (inactive),0.272,-1.7 (inactive),0.612 (inactive),-0.313 (inactive),-0.565 (inactive),-0.77 (inactive),-0.337 (inactive),-0.27 (inactive),0.0722,0.104
COc1ccc(C(=O)Nc2ccc3c(c2)[C@@]2(O[C@H](CCO)[C@@H]([Si](C)(C)c4ccc(OC)cc4)[C@@H]2C)C(=O)N3Cc2ccccc2)cc1,-1.68,1.38,-3.6,-2.72,-4.3,-1.9,1.59 (inactive),-1.04,-2.2,-2.72 (inactive),-2.52,-1.96 (inactive),-8.32 (active),-0.687 (inactive),0.249 (inactive),2.7 (inactive),-0.59 (inactive),-0.927 (inactive),-5.58,-0.131
COCCOC(=O)N1C(=O)[C@@]2(c3cc(C#Cc4ccc(OC)cc4)ccc31)[C@H](c1ccc(OCCO)cc1)N1[C@H](c3ccccc3)[C@H](c3ccccc3)OC(=O)[C@H]1[C@@H]2C(=O)NC[C@H](O)c1ccccc1,0.0843,-0.129,-0.294,-0.291,-1.48,-0.305,1.67 (inactive),-0.68,-1.52,-0.377 (inactive),-0.234,3.05 (inactive),-0.486 (inactive),-1.12 (inactive),5.17 (inactive),3.81 (inactive),-0.6 (inactive),-0.189 (inactive),-0.508,0.115
COC(=O)[C@@]1(Cc2ccccc2)[C@H]2c3cc(C(=O)N(C)C)n(CCSC(=N)N)c3C[C@H]2CN1C(=O)c1ccccc1,-0.944,0.451,-1.11,-0.948,-1.07,0.121,-1.1 (inactive),-0.889,-0.656,-0.541 (inactive),-0.436,1.36 (inactive),-0.399 (inactive),0.644 (inactive),-0.0424 (inactive),0.0986 (inactive),-0.456 (inactive),-0.295 (inactive),-0.374,-0.0592
C=CCOC(=O)[C@H]1[C@@H]2C(=O)O[C@@H](c3ccccc3)[C@@H](c3ccccc3)N2[C@@H](c2ccc(OCCOC(=O)[C@@H]3C[C@@H]4C(=O)N[C@@H](CCCC[N+](C)(C)C)C(=O)N4[C@@H]3c3ccc(O)cc3)cc2)[C@]12C(=O)Nc1ccc(I)cc12,-0.717,-0.169,-0.457,-2.9,-1.43,-2,0.638 (inactive),-0.767,-0.879,0.281 (inactive),-0.0156,0.118 (inactive),-1.17 (inactive),-2.21 (inactive),1.12 (inactive),2.46 (inactive),-1.46 (inactive),-1.11 (inactive),-0.854,0.261
CC1CC/C=C\[C@H]2OC34C=CCN(C(C)(C)C)C(=O)[C@H]3N(CCCO)C(=O)[C@@H]4C2C(=O)O1 (stereo not given in full),-0.459,0.0593,-0.869,1.15,-0.339,-0.749,-0.274 (inactive),-0.0634,0.522,-0.0125 (inactive),-0.216,1 (inactive),-0.32 (inactive),-0.555 (inactive),0.261 (inactive),0.0605 (inactive),-0.282 (inactive),-0.52 (inactive),0.276,-0.02
COC(=O)C(CC#Cc1ccc2c(c1)[C@]1(C(=O)N2)[C@H](C(=O)NC[C@H](O)c2ccccc2)[C@H]2C(=O)O[C@H](c3ccccc3)[C@H](c3ccccc3)N2[C@@H]1c1ccccc1OCCO)C(=O)OC,-0.101,1.14,-0.272,-3.29,-4.57,-0.0353,1.82 (inactive),-1.16,-2.1,0.422 (inactive),0.786,1.42 (inactive),-7.38 (inactive),-7.26 (inactive),1.7 (inactive),1.6 (inactive),0.0386 (inactive),-0.477 (inactive),-6.76,-0.0629
COc1cc(C(O)C2C=CC3C(=O)N(c4ccccc4)C(=O)C3N2Nc2ccccc2)cc(OC)c1OC (stereo not given),-0.591,-1.66,-0.342,0.294,-0.0482,-2.43,-1.22 (inactive),-0.953,-0.116,-0.427 (inactive),-0.945,-7.58 (inactive),-0.191 (inactive),0.484 (inactive),1.11 (inactive),0.499 (inactive),-0.393 (inactive),-0.433 (inactive),-0.977,0.0845
CCOC(=O)C[C@H]1[C@H](OC(=O)Cc2ccc3c(c2)OCO3)[C@@H](NC(=O)Cc2ccc(OC)cc2)c2cc(OCCCO)ccc2N1C(=O)Cc1ccc(OC)cc1,2.07,1.17,1.57,0.405,-0.658,1.34,0.376 (inactive),0.229,-0.88,-0.379 (inactive),-0.354,-0.605 (inactive),0.594 (inactive),-1.72 (inactive),0.501 (inactive),-1.62 (inactive),1.44 (inactive),1.94 (inactive),1.02,-0.207
